Screens as filed in PubChem BioAssay.
Lassa entry – Lassa virus entry inhibition; Lassa virus pseudotyped entry inhibition, cell-based qHTS; Potency, µM (series often up to 49.2 µM), most hits filed as inhibitors; actives 4.1% (n = 18,000); AID 720533
Marburg entry – blocks Marburg virus binding or cell entry. Marburg virus pseudotype entry/binding inhibition, cell-based. Potency, µM (doses to about 49.2 µM), usual class: inhibitors. actives 6.5% (n = 18,000). AID 720532
A number is an active result; – = inactive; ? = inconclusive; · = no result shown; ! = not active in a repeat; [ ] = another dose, or the depositor's remark. Shown are actives, neighbours in structure and some others; about 8.6% of the full set was active somewhere. The call rests on the fitted dose curve; tested in HEK293 cells.

SMILES	Lassa entry	Marburg entry
c1csc(C2(N3CCCCC3)CCCCC2)c1	–	–
CC(=O)OC1CC(OC(C)=O)[C@]2(C)C(CC(OC(C)=O)[C@]3(C)C2CC[C@@]2(C)C(c4ccoc4)C[C@H]4O[C@]432)C1(C)C (some centres undefined)	–	–
COc1ccc(CN2CCOc3c(cc(-c4ccc(OC)nn4)cc3OC)C2)c(O)c1	–	–
CC(N)C(O)c1cccc(O)c1 (centres undefined)	–	–
O=C1N(Cc2ccccc2C(F)(F)F)c2ccccc2[C@@]12O[C@H](COc1ccccc1)CC1=C2CCC1	–[8.59 µM]	–[8.59 µM]
CCCCCC(=O)N1C[C@H](O)[C@@H](n2cc(-c3ccc(F)cc3)nn2)C[C@H]1c1ccc(C)cc1	–	?
CCOC(=O)NN=C1C[C@@H](O)[C@@H](O)[C@@H]2[C@H]3C(=O)N(Cc4ccc5c(c4)OCO5)C(=O)[C@@H]3CC[C@@H]12	–[8.59 µM]	–[8.59 µM]
CCc1nc(N)nc(N)c1-c1ccc(Cl)cc1	?	14µM
O=[N+]([O-])c1ccc(/C=N\O)o1	–	–
CCOC(=O)C1CCCCN1C(=O)c1ccc(-n2cc(NC(=O)c3cccnc3)cn2)cc1 (centres undefined)	–	–
Cc1nc2ccccn2c(=O)c1CCN1CCC(C(=O)c2ccc(F)cc2)CC1	–	?
NCCc1ccc(O)cc1	?	–
COc1ccc2c(c1)[nH]c1c(C)nccc12	–	22.4µM
CCCCCCCCCCCCCCOc1ccc(C(=O)O)o1	0.56µM	?
CC(C)C[C@@H]1COc2cccc(NN3CCN(C)CC3)c2S(=O)(=O)N1	–	–
COc1ccc([C@]23Cc4ccccc4[C@H](O2)C2=C(CC(C)(C)CC2=O)O3)cc1	–[8.59 µM]	–[8.59 µM]
C#CCN(C[C@H](NC(=O)OC(C)(C)C)C(C)C)S(=O)(=O)c1ccc(Br)cc1F	–	–
C#CCNC(=O)[C@H]1C=C(OC)C(=O)C[C@H](c2ccccc2)[C@H]1C	–[8.59 µM]	–[8.59 µM]
CN1CCN(C2=Nc3ccccc3Cc3ccccc32)CC1	–	?
COc1ccc2c(c1)CO[C@H]([C@H](O)CO)[C@H]2C=CC#Cc1ccc(C(C)(C)C)cc1	–[8.59 µM]	–[8.59 µM]
O=C(OCc1cn([C@@H]2C[C@H](c3ccccc3)N(CC3CCCCC3)C[C@@H]2O)nn1)c1ccccc1	–	–
Cc1ccccc1CN1[C@@H](CC(C)C)COc2c(Cl)cccc2S1(=O)=O	–	–
C#C[C@]1(O)CC[C@H]2[C@@H]3CCC4=CC(=O)CC[C@@H]4[C@H]3C(=C)C[C@@]21CC	–	–
CC(C)[C@H]1C(=O)N2CCC[C@H]2[C@]2(O)O[C@](NC(=O)[C@@H]3C[C@@H]4c5cccc6[nH]cc(c56)C[C@H]4N(C)C3)(C(C)C)C(=O)N12	–	7.08µM
[Cl-].[Cl-].[Hg+2]	3.16µM	2.82µM
SMILES	Lassa entry	Marburg entry
CCC(=O)c1ccc2c(c1)N(CCCN1CCN(CCO)CC1)c1ccccc1S2	14µM	10µM
O=C1C=CC(=C(c2ccc(O)cc2)c2ccc(O)cc2)C=C1	8.9µM	13µM
CC(=O)Oc1ccc(C2(c3ccc(OC(C)=O)cc3)Oc3ccccc3NC2=O)cc1	10µM	–
COC1=C2C[C@H](C)C[C@H](OC)[C@H](O)[C@@H](C)/C=C(/C)[C@H](OC(N)=O)[C@@H](OC)/C=C\C=C(\C)C(=O)NC(=CC1=O)C2=O	–	–
O=C(O)C1=CCCN(CCOC(c2ccc(C(F)(F)F)cc2)c2ccc(C(F)(F)F)cc2)C1	–	–
C=CCN1c2ccccc2[C@]23C[C@@H](C(=O)OC)N(C(=O)Nc4ccccc4F)C2=NC(C(=O)OC)=C(C(=O)OC)[C@H]13	–[8.59 µM]	–[8.59 µM]
Cn1c(-c2nonc2N)nc2cnccc21	–	?
CCc1cc2c(nc1CC)CCN(CCC(C)=NO[C@@H]1O[C@H](COC(C)=O)[C@@H](OC(C)=O)[C@H](OC(C)=O)[C@@H]1OC(C)=O)C2	–[8.59 µM]	–[8.59 µM]
COC(=O)C1=C(C)N(CC2CC2)C(N(C)Cc2ccc(OC)cc2)=NC1c1ccccc1 (centres undefined)	–[8.59 µM]	–[8.59 µM]
Cc1ccccc1-n1c(C)nc2ccccc2c1=O	?	–
C[C@@H]1CC[C@H]2C(=O)N(CC3CCCCC3)C[C@H](O)CN2[C@@H]1c1ccc(Br)cc1	–[8.59 µM]	?
COc1cccc(COc2cc(-n3cnc4ccccc43)sc2C(N)=O)c1	?	13µM
COc1cccc([C@H]2Oc3ccc(OC)cc3C(=NO[C@@H](C)c3cn([C@H](CO)Cc4ccccc4)nn3)[C@H]2O)c1	–[8.59 µM]	–[8.59 µM]
CC(=O)N1C(=O)NC(C)=C(C#N)C1c1ccccc1 (centres undefined)	–[8.59 µM]	–[8.59 µM]
C=CCNC(=O)[C@H]1C=C(OC)C(=O)C[C@H](c2ccccc2)[C@H]1C	–[8.59 µM]	–[8.59 µM]
CC1O[C@@H](OC2CC[C@@]3(C=O)C4CC[C@]5(C)C(C6=CC(=O)OC6)CC[C@@]5(O)C4CC[C@]3(O)C2)C(O)C(O)C1O (some centres undefined)	0.251µM	0.199µM
COC[C@@H](O)[C@H]1OCc2cccc(OC)c2[C@H]1C=Cc1ccccc1	–[8.59 µM]	–[8.59 µM]
COc1cc(=O)n2c(c1C(=O)N(C)Cc1nonc1C)CCN(Cc1cc(F)ccc1F)CC2	–	–
CCOC(=O)c1ccc(OC(=O)CCCCCN=C(N)N)cc1	–	–
O=C(C1CCCCC1)N1C[C@H](O)[C@H](n2cc(C3CC3)nn2)C[C@@H]1c1ccc(Cl)cc1	–	–
COc1ccc([C@]23Cc4c(ccc5ccccc45)[C@H](O2)C2=C(CCCC2=O)O3)cc1	–[8.59 µM]	–[8.59 µM]
CCCCn1c(C)cc2c(c1=O)[C@H]1O[C@](c3ccsc3)(Cc3ccccc31)O2	–[8.59 µM]	?
OC1(c2ccc(Cl)cc2)CCN(Cc2c[nH]c3ccccc23)CC1	?	8.91µM
CC(=O)O[C@H]1C[C@H](O[C@H]2[C@@H](O)C[C@H](O[C@H]3[C@@H](O)C[C@H](OC4CC[C@@]5(C)C(CC[C@@H]6[C@@H]5CC[C@]5(C)[C@@H](C7=CC(=O)OC7)[C@@H](O)C[C@]65O)C4)O[C@@H]3C)O[C@@H]2C)O[C@H](C)[C@H]1O[C@@H]1O[C@H](CO)[C@@H](O)[C@H](O)[C@H]1O (some centres undefined)	2.8µM	?
COC1=CC2C(=O)C(C(c3ccccc3)C2C)C1(C)O (centres undefined)	–[8.59 µM]	–[8.59 µM]
SMILES	Lassa entry	Marburg entry
CC[C@@H]1CN2CCc3cc(OC)c(OC)cc3[C@@H]2C[C@@H]1C[C@H]1NCCc2cc(OC)c(OC)cc21	5.6e-05µM	?
C=CCN1C[C@H](C(=O)N(CCCN(C)C)C(=O)NCC)C[C@@H]2c3cccc4[nH]cc(c34)C[C@H]21	–	7.9µM
CC1(C)CN(Cc2cccnc2)C(=O)[C@@H]1CC(=O)Nc1ccc(Br)cc1	–	?
O=S1(=O)c2cc(Cl)ccc2Oc2ccccc2CN1Cc1cccc(F)c1	–	?
COCOc1c2c(c(OCOC)c3c(OCOC)cccc13)C(=NNS(=O)(=O)c1ccc(C)cc1)C1=C2CCCC1	–[8.59 µM]	?
CC(=O)OC[C@]12C[C@H](OC(=O)CC(C)C)C(C)=C[C@H]1O[C@H]1[C@H](O)[C@@H](OC(C)=O)[C@@]2(C)[C@]12CO2	0.178µM	8.91µM
O=C1CC[C@]2(O)[C@H]3Cc4ccc(O)c5c4[C@@]2(CCN3CC2CC2)[C@@H]1O5	–	–
CN1[C@@H](c2ccccc2)COc2c(Cl)cccc2S1(=O)=O	–	–
Nc1nccc(-c2c(-c3ccc(F)cc3)nn3cc(C(F)(F)F)ccc23)n1	–	–
O=c1cc(-c2ccc(O)cc2)oc2ccc(O)cc12	11.2µM	–
CN1C[C@H](C(=O)N[C@]2(C)O[C@]3(O)[C@H]4CCCN4C(=O)[C@H](Cc4ccccc4)N3C2=O)C[C@H]2c3cccc4[nH]cc(c34)C[C@@H]21	–	?
COCC=CC1=CC2=CC(=O)C(C)(OC(=O)c3cnc4ccccc4n3)C(=O)C2=CN1CCCCO (centres undefined)	–[8.59 µM]	–[8.59 µM]
C=C[C@H]1C[C@H]2C=C(C)COP(=O)(O2)O1	–	–
COC(=O)/C=C\c1cc(O)ccc1O	25.1µM	10µM
CCOC(=O)C1OC1C(=O)NC(CC(C)C)C(=O)NCCC(C)C (centres undefined)	–	3.5µM
